Source: PubChem (several laboratories)
The list is not random: actives were taken first. Their share in the collection is about 32%.
CYP2C9 inhib: human CYP2C9 inhibition. 20% of 96,000 active. inhibition, % at 5 µM. AID 777. CYP2C9 Supersomes, luciferin-H conversion, luminescence;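 active = blocking of liver enzyme CYP2C9 beyond about 50% at 5 µM, limit read from the data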
Target sequence (P11712 whole entry, looked up): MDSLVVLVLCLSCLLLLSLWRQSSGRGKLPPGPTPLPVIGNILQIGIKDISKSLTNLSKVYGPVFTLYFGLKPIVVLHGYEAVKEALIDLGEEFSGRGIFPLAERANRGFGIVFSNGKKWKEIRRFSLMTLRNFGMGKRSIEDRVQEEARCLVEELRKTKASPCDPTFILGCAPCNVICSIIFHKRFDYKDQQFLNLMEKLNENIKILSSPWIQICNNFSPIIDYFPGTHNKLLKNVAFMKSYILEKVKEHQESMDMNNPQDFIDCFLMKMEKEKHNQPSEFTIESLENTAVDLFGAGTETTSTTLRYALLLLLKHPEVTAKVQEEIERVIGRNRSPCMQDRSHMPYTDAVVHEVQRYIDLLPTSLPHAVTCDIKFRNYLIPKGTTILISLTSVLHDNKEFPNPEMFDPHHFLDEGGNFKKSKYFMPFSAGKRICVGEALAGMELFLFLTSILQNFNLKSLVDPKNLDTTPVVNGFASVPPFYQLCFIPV
CYP2C19 inh: human CYP2C19 inhibition; inhibition, % at 5 µM; P33261; AID 778; CYP2C19 Supersomes, luciferin-H EGE luminescence, 30 min; 21% of 96,000 active;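 active = CYP2C19 inhibition above a set limit at 5 µM in the primary screen, cut at about 50% in these data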;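 note: plate controls were negative control wells for no effect and 2.5 mM tranylcypromine positive control for full effect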
CYP2C9 activ: CYP2C9 (human) activation; P11712; recombinant CYP2C9, luciferin-H conversion, luminescence; hits give high values; factor 1 = untreated enzyme, 0 = blocked; activation factor at 5 µM; 1.4% of 96,000 active; AID 1024;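 active = activation factor of 2 or more for CYP2C9 at a 5 µM dose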;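 note: 0 = sulfaphenazole-blocked wells and 1 = vehicle-only wells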
PostGolgi yeast: growth inhibition of a yeast mutant, post-Golgi transport screen. post-Golgi transport phenotypic cell assay. inhibition, % at 10 µM. 0.9% of 98,000 active. AID 739;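 note: yeast cells grown in 1536-well plates; yeast grown about 18 h at 30C before absorbance read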
CYP2C19 act: increases human CYP2C19 enzyme activity. P33261. recombinant CYP2C19, luciferin-H EGE luminescence; hits give high values; 0 = fully inhibited enzyme, 1 = untreated enzyme. activation factor at 5 µM. 96,000 tested, under 10 active;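 active = activation factor of at least 2 at 5 µM in the primary screen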;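 note: 0 = wells with 2.5 mM tranylcypromine and 1 = vehicle-only wells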
PostGolgi ctrl: growth of the yeast control strain, post-Golgi counter-screen; AID 738; inhibition, % at 10 µM; 5% of 98,000 active; efflux-deficient yeast background strain, growth absorbance A615, 16 h
* = called active by the depositor; . = no result shown. Cut-off read from the data, not from the text of the source, unless noted: active = inhibition above about 30%; inactive = the rest.

SMILES	CYP2C9 inhib	CYP2C19 inh	CYP2C9 activ	PostGolgi yeast	CYP2C19 act	PostGolgi ctrl
CC(C)C(c1nnnn1Cc1ccco1)N1CCN(c2cccc(Cl)c2)CC1 (centres undefined)	69.7*	81.4*	0.3	2.0	0.2	21.0
CC(C(=O)NC1CCCC1)N(Cc1ccc2c(c1)OCO2)C(=O)c1snc(C(N)=O)c1N (centres undefined)	81.8*	99.4*	0.2	0.8	0	8.6
CC1(C)CC(=O)C(C=NCCN2CCN(CCCCS(=O)(=O)O)CC2)=C(O)C1	-17.0	-17.0	1.2	5.6	1.2	32.5*
CCOC(=O)c1cccnc1SCc1cc(=O)n2ccccc2n1	34.7	18.6	0.7	62.8*	0.8	28.2
CCc1cccc(CC)c1NC(=O)c1cccc(NC(=O)c2ccccc2)c1	73.9*	10.0	0.3	-4.3	0.9	8.9
COc1ccc(NCc2nc3ccccc3n2CCOc2ccccc2)cc1	78.7*	24.9	0.2	7.5	0.8	-3.6
O=C(COc1cnc2ccccc2n1)NCCC1=CCCCC1	28.0	54.7*	0.7	-10.7	0.5	26.2
c1cncc(Nc2nc(-c3cccnc3)cs2)c1	56.0*	71.6*	0.4	5.7	0.3	5.1
Cc1cc2ccccc2n1CCNC(=O)c1cccs1	45.1	53.4*	0.5	0.8	0.5	7.5
COC(=O)c1cc(NC(=O)c2nccnc2C(=O)O)cc(C(=O)OC)c1	1.7	-18.9	1	-4.7	1.2	26.4
c1ccc(-c2nc(Sc3ncnc4c3cnn4-c3ccccc3)n[nH]2)cc1	31.7	10.2	0.7	-3.1	0.9	9.8
CCCCC(=O)Nc1cc(NC(=O)CCCC)cc(C(=O)O)c1	0.7	12.2	1	8.6	0.9	6.0
C=CCn1c(=O)c2ccccc2n2c(SCC(=O)/C(C#N)=C(\C)N)nnc12	15.2	-12.0	0.8	-13.5	1.1	-1.0
O=S(=O)(c1ccccc1)N1CCN(Cc2cccc(Cl)c2)CC1	60.8*	70.1*	0.4	1.8	0.3	8.4
Cn1c(=O)c(=O)n(C)c2cc(S(=O)(=O)N3CCCCC3)ccc21	-18.1	-20.6	1.2	16.6	1.2	8.0
COc1ccc(NC(=O)C2CCCN2S(=O)(=O)c2ccc(F)cc2)cc1 (centres undefined)	92.6*	64.2*	0.1	-0.9	0.4	-1.1
O=C1CC(N2CCN(Cc3ccc4c(c3)OCO4)CC2)C(=O)N1CCc1ccccc1 (centres undefined)	3.0	14.1	1	-3.9	0.9	2.4
O=C(O)c1ccc(-n2nnnc2Oc2cccc3cccnc23)cc1	-2.3	-12.5	1	24.2	1.1	0.8
Clc1ccc(Oc2cccc(/C=N/n3cnnc3)c2)cc1	65.5*	90.8*	0.3	4.0	0.1	22.2
CCN1CCN(c2nc3c(c(=O)n(C)c(=O)n3C)n2Cc2cccc3ccccc23)CC1	21.9	16.2	0.8	6.9	0.8	2.6
COc1nc2c(C)cccc2cc1-c1noc(-c2ccco2)n1	15.3	23.4	0.8	-6.0	0.8	23.3
CCCc1nnc(NC(=O)CCC(=O)O)s1	-8.7	-8.4	1.1	-7.7	1.1	22.3
O=C(O)c1ccccc1S(=O)(=O)NCC(O)COc1ccc(Br)cc1 (centres undefined)	25.8	12.0	0.7	-5.3	0.9	19.9
COc1ccc(-n2cnc3cc(NCc4cccs4)ccc32)cc1	32.8	45.9	0.7	8.4	0.5	12.6
CCNCC(O)COCC(O)CNCC (centres undefined)	6.4	4.8	0.9	0.5	1	-1.8
SMILES	CYP2C9 inhib	CYP2C19 inh	CYP2C9 activ	PostGolgi yeast	CYP2C19 act	PostGolgi ctrl
CSc1ncccc1C(=O)OCc1ccc(COC(=O)c2cccnc2SC)cc1	3.4	5.1	1	-0.8	0.9	6.5
O=C(Nc1ccccc1)c1ccccc1O	24.0	18.8	0.8	0.2	0.8	11.6
CC(C)c1nnc(NC(=O)c2c(O)c3cccc4c3n(c2=O)CCC4)s1	62.6*	5.4	0.4	80.4*	0.9	59.1*
COc1cc(C2c3c(-c4cc(Cl)c(C)cc4O)n[nH]c3C(=O)N2Cc2cccnc2)ccc1O (centres undefined)	14.2	11.4	0.9	-2.3	0.9	-3.4
CC(=O)Oc1ccc(-c2csc(Nc3cccnc3)n2)cc1	-2.8	15.5	1	0.5	0.8	12.6
CCOc1ccc(N2CC(C(=O)Nc3ncccc3C)CC2=O)cc1 (centres undefined)	23.7	-6.0	0.8	2.8	1.1	9.5
Cc1n[nH]c(C)c1CCCOc1ccccc1	60.2*	86.9*	0.4	0.5	0.1	3.6
CCN(CC)C(=O)C1CCN(Cc2ccc(Br)cc2)CC1	11.8	24.8	0.9	60.9*	0.8	6.2
Cc1onc(-c2ccccc2Cl)c1C(=O)N1CCCCC1C(=O)O (centres undefined)	0.7	9.5	1	-4.4	0.9	7.3
COc1cccc(C(=O)NC(Cc2ccccc2)c2ccc3c(c2)OCCCO3)c1 (centres undefined)	75.2*	45.7	0.2	11.0	0.5	0.0
O=C(CSc1nc2ccc(Cl)cc2[nH]1)NCc1ccco1	51.2*	46.8	0.5	-6.5	0.5	0.7
O=C(N/N=C/c1cc([N+](=O)[O-])ccc1N1CCNCC1)c1ccc([N+](=O)[O-])cc1	4.4	6.1	1	-6.8	0.9	3.7
CCOC(=O)c1sc(C)c(C(=O)NCCCN2CCOCC2)c1N	14.9	4.2	0.9	-7.1	1	5.0
COC(=O)c1ccc(CSc2ncnc3c2nnn3-c2ccc(F)cc2)o1	4.8	9.2	1	-1.6	0.9	8.3
CC1CCCN(CCC(=O)c2ccc(Br)cc2)C1 (centres undefined)	7.9	41.8	0.9	2.8	0.6	13.7
Cc1c(C#N)c2ccccc2n1CC(=O)N1CCc2ccccc2C1	27.8	0.3	0.7	.	1	.
COC(=O)c1nnn(CC(=O)Nc2cc(Cl)ccc2C)c1C(=O)OC	54.3*	55.4*	0.5	-7.2	0.4	5.6
CCOc1cc(C(=O)Nc2ccc3c4c(cccc24)C(=O)N3CC)cc(OCC)c1OCC	57.2*	6.6	0.4	-7.4	0.9	9.3
O=C(c1cnc(N2CCN(c3ncccn3)CC2)c2ccccc12)N1CCN(c2ccccn2)CC1	80.2*	68.0*	0.2	-3.5	0.3	28.6
CC1CCN(C(=O)C(Cc2ccccc2)n2cccc2)CC1 (centres undefined)	21.9	92.7*	0.8	7.8	0.1	-0.9
CC1(C)CC(=O)c2cc(OCC(=O)N3CCCCCC3)ccc2O1	-2.9	0.1	1	8.0	1	12.9
